From PubChem
MLLE-PAM2 inh – inhibitors of microRNA-mediated deadenylation, human PABP1 MLLE binding | inhibition, % at 20 µM | GST-MLLE / FITC-PAM2 fluorescence polarization | AID 588489 | 360,000 compounds, 0.36% hits | P11940; in the data active = inhibition above about 35%, passing the limit was not always enough
eIF4E-4G inh – blocks eIF4E binding to eIF4G; TR-FRET eIF4E-eIF4GI(517-606) binding, 2 h; inhibition, % at 21.7 µM; 220,000 compounds, 0.37% hits; AID 782;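 active = inhibition above about 30%, limit read from the data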
PERK inhibitor – inhibitors of human PERK kinase; CHO PERK-DD fusion, SEAP luminescence translation reporter; AID 1416; inhibition, % at 5.6 µM; 220,000 compounds, 0.17% hits; Q9NZJ5;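 active = inhibition above the mean inhibition of all tested compounds plus 3 SD, set separately per screening campaign, cut at about 2.9% in these data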;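 note: PERK kinase domain activated by AP20187 dimerizer at 100 nM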
PABP polyA inh – PABP-poly(A) binding inhibition | PABP-poly(A) RNA binding, fluorescence polarization | AID 2014 | inhibition, % at 35 µM | 290,000 compounds, 1% hits;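 note: calls also rest on retests at 20 µM and on dose response follow-up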
eIF4H FP inh – inhibitors of RNA binding by human eIF4H. Q15056. eIF4H fluorescence polarization binding assay. inhibition, % at 35 µM. 290,000 compounds, 0.94% hits. AID 2012;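 note: calls also rest on retests at 20 µM and on dose response follow-up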
PfM18AAP inh – PfM18AAP enzyme inhibition; recombinant PfM18AAP, H-Glu-NHMec fluorogenic cleavage; inhibition, % at 7.35 µM; 290,000 compounds, 1.2% hits;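 active = inhibition above the campaign mean inhibition over all tested compounds plus 3 SD, cut at about 28% in these data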
Large screens that a line does not name were inactive; [ ] = remark or other dose. Shown are actives, neighbours in structure and some others; about 2.4% of the full set was active somewhere. Unless noted, the rule behind the calls is not given here.

O=C(NCC(O)c1nc2ccccc2[nH]1)c1cc([N+](=O)[O-])ccc1F (stereo unspecified)	none (no result: eIF4E-4G inh, PERK inhibitor, PABP polyA inh, eIF4H FP inh, PfM18AAP inh)
O=C(CCc1ccccc1)NC1CCS(=O)(=O)C1 (stereo unspecified)	none (no result: eIF4E-4G inh, PERK inhibitor, PABP polyA inh, eIF4H FP inh, PfM18AAP inh)
CC(C)CNc1nnnc2c1sc1nc(N3CCOCC3)c3c(c12)CC(C)(C)SC3	none
CC1CCN(CC(=O)Nc2sc3c(c2C#N)CCC3)CC1	eIF4H FP inh 50
O=C(COC(=O)C1CC(=O)N(c2ccccc2)C1)c1ccccc1 (stereo unspecified)	none
Oc1ccc(-c2cnns2)c(O)c1	PfM18AAP inh 98.7
COc1cccc(CN2CCNC(=O)C2CC(=O)NCc2cn3ccccc3n2)c1OC (stereo unspecified)	PERK inhibitor 3.0, PABP polyA inh 38.5, eIF4H FP inh 85.5
Cc1[nH]c2ccccc2c1/C=N/Nc1nncn1N	PfM18AAP inh 60.9
N#Cc1cc2c(=O)n3ccccc3nc2n(Cc2ccco2)c1=NC(=O)c1ccco1	MLLE-PAM2 inh 41, eIF4H FP inh inconclusive
NS(=O)(=O)c1ccc(CCNc2nn3c(-c4cccc(OC(F)(F)F)c4)cnc3s2)cc1	none (no result: eIF4E-4G inh, PERK inhibitor, PABP polyA inh, eIF4H FP inh, PfM18AAP inh)
COc1ccc(-c2cc(C(=O)N3CCN(c4ccccc4)CC3)c3ccccc3n2)cc1	PABP polyA inh active, eIF4H FP inh 56.7
Cc1cc(C(F)(F)F)cc(NNC(=O)NC(=O)c2ccccc2Cl)n1	PfM18AAP inh 30.6
c1coc(-c2nnc3sc(-c4cccs4)nn23)c1	none
N#Cc1c(NC(=O)c2ccncc2)sc2c1CCC2	PABP polyA inh 6.8, eIF4H FP inh 51
COc1ccccc1-c1nc(COc2ccc(Cl)cc2Cl)no1	none
CS(=O)(=O)c1[nH]nc(-c2ccccc2)c1C#N	none
CCOc1cccc(OCCCCn2ccnc2)c1	eIF4E-4G inh 36
COc1ccc(C(=O)CN2CCN(S(=O)(=O)c3cccc([N+](=O)[O-])c3)CC2)cc1OC	MLLE-PAM2 inh 39.2
CCOC(=O)Cc1csc(NC(=O)/C=C/c2cccc(Br)c2)n1	PABP polyA inh 61, eIF4H FP inh active
Cc1ccc(NC(=O)CSC(N)=O)cc1Cl	MLLE-PAM2 inh 40.7
Cc1nc(S/C(=C/c2ccc(-c3ccc(C(=O)O)cc3)o2)C(=O)O)n[nH]1	PABP polyA inh 44
CC(OC(=O)c1ccc2ncsc2c1)C(=O)NC1CCCCC1C (stereo unspecified)	none (no result: eIF4E-4G inh, PERK inhibitor, PABP polyA inh, eIF4H FP inh, PfM18AAP inh)
O=C(Cn1cnc2c(nnn2-c2cccc(Cl)c2)c1=O)NCc1ccccc1	none
CCC(C)NC(=O)COC(=O)Cc1sc(N)nc1-c1ccc(C)cc1 (stereo unspecified)	eIF4H FP inh inconclusive
COc1cc2cc(/C=C/C(=O)c3ccco3)c(Cl)nc2cc1OC	PABP polyA inh 89.7, eIF4H FP inh 76.6
COc1ccc(Cl)cc1S(=O)(=O)N1CCN(C(=O)COc2ccccc2)CC1	none
CCOC(=O)c1sc(NC(=O)/C=C/c2ccccc2)nc1C	eIF4H FP inh 11
Cc1cccc(C2Nc3ccccc3C(=O)N2NC(=O)c2ccc([N+](=O)[O-])cc2)n1 (stereo unspecified)	PfM18AAP inh 39.5
Cc1ccc(C(=O)N/C(=C/c2ccco2)C(=O)OCN2C(=O)c3ccccc3C2=O)cc1	eIF4H FP inh 79.3
Cc1ccccc1OCC1CNC(=O)O1 (stereo unspecified)	none
O=c1cc(O)c(-c2ccc(Cl)c(Cl)c2)c(Cl)[nH]1	PABP polyA inh 7.5, eIF4H FP inh 82
Cc1ccc(CNC(=O)c2ccc(N3CCc4ccccc43)c([N+](=O)[O-])c2)cc1	eIF4E-4G inh 54.9
C/C(N)=C(/C#N)C(=O)CN1C(=O)NC(Cc2c[nH]c3ccccc23)C1=O (stereo unspecified)	eIF4H FP inh 57.2 (no result: eIF4E-4G inh, PERK inhibitor)
Cc1cccc(C(=O)NCC(=O)N2CCN(c3ccc(Cl)cc3)CC2)c1	none (no result: eIF4E-4G inh, PERK inhibitor)
CC(C)CNC(=O)C(=O)NCC1OCCCN1S(=O)(=O)c1ccc2c(c1)OCCO2 (stereo unspecified)	none (no result: eIF4E-4G inh, PERK inhibitor)
Cc1ccc(/C=C/C(=O)OCC(=O)NCCN2C(=O)CSC2=O)o1	PERK inhibitor 3.2
CCOC(=O)C1(Cc2cccc(OC)c2)CCCN(Cc2c(C)nn(C(C)C)c2C)C1 (stereo unspecified)	eIF4E-4G inh 97
COc1cc(/C=C/C(=O)O)ccc1O	none (no result: eIF4E-4G inh, PERK inhibitor, PABP polyA inh, eIF4H FP inh, PfM18AAP inh)
CCOc1ccc(N(CC(=O)NC(C)(C)C)C(=O)c2ccco2)cc1	none
Cc1ccc(C2N3CC4([N+](=O)[O-])CN2CC([N+](=O)[O-])(C3)C4(C)C)cc1 (stereo unspecified)	none
CCN(CC)C(=O)CSc1nnc2nnc3cc(C)ccc3n12	MLLE-PAM2 inh 40, PABP polyA inh inconclusive, eIF4H FP inh inconclusive
COc1ccc(CCN2CC(C(=O)N(C)Cc3ccccn3)CCC2=O)cc1 (stereo unspecified)	none (no result: eIF4E-4G inh, PERK inhibitor, PABP polyA inh, eIF4H FP inh, PfM18AAP inh)
CCN(CC)C(=O)c1cccc(-c2csc(C(NC(C)=O)c3cccc(OC)c3)n2)c1 (stereo unspecified)	none (no result: eIF4E-4G inh, PERK inhibitor, PABP polyA inh, eIF4H FP inh, PfM18AAP inh)
CC(=O)c1cccc(NC(=O)N2CCC(c3nnc(SCC(N)=O)n3C)CC2)c1	none
